Active and inactive are the calls of the source. The calls were made as follows: active = hit-call score of the fitted dose curve at least 0.9, where 1 is the maximum; inactive = score below 0.9.
Key:
Settings in all cases: mRNA level, 48 h; actives raise or lower the signal
[1] = read-out: Hypoxia-inducible factor 1-alpha (Homo sapiens) (UniProt Q16665); experiment: LTEA_HepaRG_HIF1A: Life Technologies and Expression Analysis (LTEA) Assay for Hypoxia-inducible factor 1 (HIF1A) Trancription factor using HepaRG (AID 2283503)
Procedure, shortened: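 Differentiated HepaRG cells in serum-free induction medium exposed 48 h, in duplicate, to 8-point half-log series from 100 uM in 0.5% DMSO. HIF1A mRNA measured by TaqMan qRT-PCR, normalized to ACTB/GAPDH/POLR2A, fitted bidirectionally versus DMSO.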

[2] = read-out: 3-Hydroxy-3-Methylglutaryl-CoA Synthase 2 (HMGCS2), HMGCS2 (gene 3158); experiment: LTEA_HepaRG_HMGCS2: Life Technologies and Expression Analysis (LTEA) Assay for 3-Hydroxy-3-Methylglutaryl-CoA Synthase 2 (HMGCS2) using HepaRG (AID 2283504)
Procedure, shortened: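 HepaRG, plated 48 h then switched to serum-free induction media; cmpd 8-pt, max 100 uM, 1/2-log, 0.5% DMSO, n=2, 48 h. HMGCS2 mRNA by Fluidigm TaqMan qRT-PCR, ACTB/GAPDH/POLR2A norm; bidirectional fit vs DMSO.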

HGF (gene 3082) = experiment: LTEA_HepaRG_HGF: Life Technologies and Expression Analysis (LTEA) Assay for Hepatocyte Growth Facto (HGF) using HepaRG (AID 2283505)
Procedure, shortened: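 Read-out is HGF transcript level by qRT-PCR, normalized to three housekeeping genes, fitted bidirectionally against 0.5% DMSO vehicle. Human HepaRG cells received test chemicals for 48 h at up to 100 uM.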

[3] = read-out: Insulin Like Growth Factor 1 (IGF1), IGF1 (gene 3479); experiment: LTEA_HepaRG_IGF1: Life Technologies and Expression Analysis (LTEA) Assay for Insulin Like Growth Factor 1 (IGF1) using HepaRG (AID 2283506)
Procedure, shortened: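 HepaRG, plated 48 h, then switched to serum-free induction media; test chemical 8-pt half-log from 100 uM (0.5% DMSO), duplicate, 48 h. Lysis in RLT, TaqMan qRT-PCR, norm. ACTB/GAPDH/POLR2A. Bidirectional fit vs DMSO.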

[4] = read-out: Intercellular Adhesion Molecule 1 (ICAM1), ICAM1 (gene 3383); experiment: LTEA_HepaRG_ICAM1: Life Technologies and Expression Analysis (LTEA) Assay for Intercellular Adhesion Molecule 1 (ICAM1) using HepaRG (AID 2283507)
Procedure, shortened: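 Readout is qRT-PCR mRNA level, normalized to three housekeeping genes and fitted bidirectionally against 0.5% DMSO vehicle. Human HepaRG cultures received compound for 48 h, top concentration 100 uM with half-log dilutions.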

[5] = read-out: Insulin-like growth factor-binding protein 1 (IGFBP1), IGFBP1 (gene 3484); experiment: LTEA_HepaRG_IGFBP1: Life Technologies and Expression Analysis (LTEA) Assay for Insulin-like growth factor-binding protein 1 (IGFBP1) using HepaRG (AID 2283508)
Procedure, shortened: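 Thawed HepaRG cells are plated for 48 h, switched to serum-free induction medium, then dosed in duplicate for another 48 h (100 uM top, half-log steps). Lysates in RLT go to qRT-PCR, and gain or loss of signal is fitted relative to vehicle.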

[6] = read-out: Interleukin 6 (IL6), IL6 (gene 3569); experiment: LTEA_HepaRG_IL6: Life Technologies and Expression Analysis (LTEA) Assay for Interleukin 6 (IL6) using HepaRG (AID 2283509)
Procedure, shortened: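 Differentiated human HepaRG cells, plated 48 h then switched to serum-free induction medium, were exposed in duplicate for 48 h to eight half-log concentrations up to 100 uM in 0.5% DMSO. IL6 mRNA measured by qRT-PCR, normalized to ACTB/GAPDH/POLR2A.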

[7] = read-out: Interleukin 6 Receptor (IL6R), IL6R (gene 3570); experiment: LTEA_HepaRG_IL6R: Life Technologies and Expression Analysis (LTEA) Assay for Interleukin 6 Receptor (IL6R) using HepaRG (AID 2283510)
Procedure, shortened: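 Readout is IL6R transcript level by TaqMan qRT-PCR, normalized to three housekeeping genes and fitted bidirectionally against 0.5% DMSO controls. Human HepaRG cells received chemicals for 48 h in serum-free induction medium, highest concentration 100 uM.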

[8] = read-out: Potassium channel subfamily K member 1 (KCNK1), KCNK1 (gene 3775); experiment: LTEA_HepaRG_KCNK1: Life Technologies and Expression Analysis (LTEA) Assay for Potassium channel subfamily K member 1 (KCNK1) using HepaRG (AID 2283511)
Procedure, shortened: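 Differentiated human HepaRG cells in serum-free induction medium were exposed in duplicate for 48 h to 8 half-log concentrations up to 100 uM in 0.5% DMSO. KCNK1 mRNA was measured by TaqMan qRT-PCR, normalized to ACTB, GAPDH and POLR2A, and fitted bidirectionally versus DMSO.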

[9] = read-out: Keratin 19 (KRT19), KRT19 (gene 3880); experiment: LTEA_HepaRG_KRT19: Life Technologies and Expression Analysis (LTEA) Assay for Keratin 19 (KRT19) using HepaRG (AID 2283512)
Procedure, shortened: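 KRT19 transcript levels, measured by Fluidigm qRT-PCR against three housekeeping genes, are fitted for gain or loss of signal relative to DMSO. Human HepaRG cells receive test chemicals (top 100 uM, half-log steps, 0.5% DMSO) for 48 hours.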

[10] = read-out: JUN Transcription Factor, JUN (gene 3725); experiment: LTEA_HepaRG_JUN: Life Technologies and Expression Analysis (LTEA) Assay for JUN Transcription Factor using HepaRG (AID 2283513)
Procedure, shortened: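 Cells plated 48 h, medium switched to serum-free induction medium, then dosed 48 h (100 uM top, half-log dilutions, 0.5% DMSO). RNA isolated; JUN measured by qRT-PCR against three housekeeping genes; gain or loss fitted relative to DMSO.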

[11] = read-out: Lipoprotein lipase (LPL), LPL (gene 4023); experiment: LTEA_HepaRG_LPL: Life Technologies and Expression Analysis (LTEA) Assay for Lipoprotein lipase (LPL) using HepaRG (AID 2283515)
Procedure, shortened: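 Differentiated human HepaRG cells in serum-free induction medium were exposed in duplicate for 48 h to eight half-log concentrations (top 100 uM) in 0.5% DMSO. LPL mRNA was quantified by TaqMan qRT-PCR, normalized to ACTB, GAPDH and POLR2A.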

[12] = read-out: MicroRNA 122 (MIR122), gene 406906; experiment: LTEA_HepaRG_MIR122: Life Technologies and Expression Analysis (LTEA) Assay for MicroRNA 122 (MIR122) using HepaRG (AID 2283516); also: the transcript read is the microRNA miR-122
Procedure, shortened: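 HepaRG plated 48 h, switched to serum-free induction medium, then treated in duplicate for 48 h (100 uM top, half-log steps, 0.5% DMSO vehicle). RNA isolated, qRT-PCR performed, concentration-response fitted both directions relative to DMSO.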

[13] = read-out: matrix metalloproteinase-10 (MMP10), MMP10 (gene 4319); experiment: LTEA_HepaRG_MMP10: Life Technologies and Expression Analysis (LTEA) Assay for matrix metalloproteinase-10 (MMP10) using HepaRG (AID 2283517)
Procedure, shortened: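 HepaRG, collagen I, ~100,000 cells/well; serum-free induction medium; 48 h exposure, duplicate, 8-pt half-log to 100 uM, 0.5% DMSO. Readout: TaqMan qRT-PCR, normalized to ACTB/GAPDH/POLR2A; bidirectional fit vs DMSO.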

MYC, MYC (gene 4609) = experiment: LTEA_HepaRG_MYC: Life Technologies and Expression Analysis (LTEA) Assay for MYC using HepaRG (AID 2283518)
Procedure, shortened: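 HepaRG, ~100,000 cells/well, collagen I; 48 h plating; serum-free induction medium; 48 h dosing, duplicate, 100 uM top, half-log, 0.5% DMSO; total RNA → qRT-PCR MYC; gain/loss fit vs DMSO.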

[14] = read-out: matrix metalloproteinase-3 (MMP3), MMP3 (gene 4314); experiment: LTEA_HepaRG_MMP3: Life Technologies and Expression Analysis (LTEA) Assay for matrix metalloproteinase-3 (MMP3) using HepaRG (AID 2283519)
Procedure, shortened: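 Differentiated human HepaRG cells, plated 48 h on collagen I, were exposed in duplicate for 48 h in serum-free induction medium to eight half-log concentrations up to 100 uM in 0.5% DMSO. MMP3 mRNA was quantified by TaqMan qRT-PCR, normalised to ACTB, GAPDH and POLR2A.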

[15] = read-out: Paternally Expressed 10 (PEG10), PEG10 (gene 23089); experiment: LTEA_HepaRG_PEG10: Life Technologies and Expression Analysis (LTEA) Assay for Paternally Expressed 10 (PEG10) using HepaRG (AID 2283520)
Procedure, shortened: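 HepaRG, 48 h post-plating → serum-free induction medium → 48 h chemical exposure (duplicate, 8-pt, max 100 uM, half-log, 0.5% DMSO) → lysis in RLT → TaqMan qRT-PCR for PEG10, ACTB/GAPDH/POLR2A normalisation.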

[16] = read-out: Nuclear factor NF-kappa-B p105 subunit (Homo sapiens) (UniProt P19838); experiment: LTEA_HepaRG_NFKB1: Life Technologies and Expression Analysis (LTEA) Assay for Nuclear Factor Kappa B Subunit 1 (NFKB1) using HepaRG (AID 2283521);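 also: TaqMan qRT-PCR transcript normalised to ACTB GAPDH and POLR2A housekeeping genes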
Procedure, shortened: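 NFKB1 transcript was measured by TaqMan qRT-PCR on Fluidigm arrays, normalised to three housekeeping genes and fitted in both directions against 0.5% DMSO. HepaRG cells were dosed in duplicate for 48 h in serum-free induction medium, eight half-log steps from 100 uM.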

[17] = read-out: Protein phosphatase 2A (PPP2R4), PTPA (gene 5524); experiment: LTEA_HepaRG_PPP2R4: Life Technologies and Expression Analysis (LTEA) Assay for Protein phosphatase 2A (PPP2R4) using HepaRG (AID 2283522)
Procedure, shortened: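 Readout is PPP2R4 transcript level by microfluidic qRT-PCR after 48 h chemical treatment of human HepaRG liver cells. Concentrations spanned 100 uM downward in half-log steps; gain or loss of signal was fitted relative to DMSO.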

Measured: AC50

Sequence of Hypoxia-inducible factor 1-alpha (Homo sapiens) (Q16665 whole entry, looked up): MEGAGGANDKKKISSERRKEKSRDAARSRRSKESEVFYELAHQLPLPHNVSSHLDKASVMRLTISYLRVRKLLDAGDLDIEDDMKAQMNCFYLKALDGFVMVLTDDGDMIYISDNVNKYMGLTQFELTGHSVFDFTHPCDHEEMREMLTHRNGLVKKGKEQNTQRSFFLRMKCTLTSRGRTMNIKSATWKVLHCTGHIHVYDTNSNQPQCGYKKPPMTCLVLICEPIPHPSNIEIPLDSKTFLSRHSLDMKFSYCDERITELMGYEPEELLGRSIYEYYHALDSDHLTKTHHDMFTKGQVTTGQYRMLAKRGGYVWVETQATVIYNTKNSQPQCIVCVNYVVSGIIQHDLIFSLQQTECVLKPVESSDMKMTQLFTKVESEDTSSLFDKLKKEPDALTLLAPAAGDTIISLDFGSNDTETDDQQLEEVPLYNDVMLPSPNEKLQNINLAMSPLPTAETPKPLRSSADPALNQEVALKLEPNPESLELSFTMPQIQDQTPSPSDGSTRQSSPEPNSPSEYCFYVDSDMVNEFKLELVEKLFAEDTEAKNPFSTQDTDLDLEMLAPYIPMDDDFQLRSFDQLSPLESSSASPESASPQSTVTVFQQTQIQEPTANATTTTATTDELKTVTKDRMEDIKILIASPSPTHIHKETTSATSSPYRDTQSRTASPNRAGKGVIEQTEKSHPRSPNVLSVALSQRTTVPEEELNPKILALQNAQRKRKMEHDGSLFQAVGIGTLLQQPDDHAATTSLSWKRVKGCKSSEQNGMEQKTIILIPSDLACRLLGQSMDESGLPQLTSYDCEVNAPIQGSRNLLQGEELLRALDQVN
Sequence of Nuclear factor NF-kappa-B p105 subunit (Homo sapiens) (P19838 whole entry, looked up): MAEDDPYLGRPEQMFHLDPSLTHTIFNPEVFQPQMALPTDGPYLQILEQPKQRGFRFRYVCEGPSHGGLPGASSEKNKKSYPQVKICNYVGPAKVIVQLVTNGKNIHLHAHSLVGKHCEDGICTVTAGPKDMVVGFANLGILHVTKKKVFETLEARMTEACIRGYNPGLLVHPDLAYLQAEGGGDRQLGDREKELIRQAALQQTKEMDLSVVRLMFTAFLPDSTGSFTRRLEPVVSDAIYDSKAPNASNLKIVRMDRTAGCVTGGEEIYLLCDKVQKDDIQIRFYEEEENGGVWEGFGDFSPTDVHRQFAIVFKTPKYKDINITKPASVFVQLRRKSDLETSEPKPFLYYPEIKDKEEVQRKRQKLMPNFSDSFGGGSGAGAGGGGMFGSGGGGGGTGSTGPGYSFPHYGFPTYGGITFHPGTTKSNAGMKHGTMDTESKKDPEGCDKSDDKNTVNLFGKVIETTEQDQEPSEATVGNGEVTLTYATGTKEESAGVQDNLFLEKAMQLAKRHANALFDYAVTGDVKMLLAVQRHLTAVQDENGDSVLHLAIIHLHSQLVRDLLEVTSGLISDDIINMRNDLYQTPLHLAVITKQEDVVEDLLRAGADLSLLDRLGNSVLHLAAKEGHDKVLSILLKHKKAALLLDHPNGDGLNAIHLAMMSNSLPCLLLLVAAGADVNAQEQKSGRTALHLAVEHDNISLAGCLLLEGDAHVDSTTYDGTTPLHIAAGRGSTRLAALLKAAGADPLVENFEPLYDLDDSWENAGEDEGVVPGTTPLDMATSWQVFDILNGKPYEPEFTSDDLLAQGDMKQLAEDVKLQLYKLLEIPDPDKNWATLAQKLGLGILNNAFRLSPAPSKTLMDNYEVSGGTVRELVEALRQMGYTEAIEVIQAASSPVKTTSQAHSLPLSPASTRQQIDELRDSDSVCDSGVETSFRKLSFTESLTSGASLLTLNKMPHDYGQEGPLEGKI

O=C(NC(=O)c1c(F)cccc1F)Nc1ccc(OC(F)(F)C(F)OC(F)(F)F)c(Cl)c1 (stereo unspecified)
inactive: all assays above

CC(C)N(C(=O)COc1nnc(C(F)(F)F)s1)c1ccc(F)cc1
active: [2] 50 µM | [15] 22.2 µM | [17] 31.4 µM
inactive: all other assays above

CC1(c2ccc(Oc3ccccc3)cc2)OC(=O)N(Nc2ccccc2)C1=O (stereo unspecified)
active: [2] 12.5 µM | [3] 8.33 µM | [4] 13.3 µM | [5] 13.4 µM | [6] 21.1 µM | [8] 26.3 µM | [9] 2.79 µM | [10] 33.5 µM | [11] 12.3 µM | [12] 10.6 µM | [13] 26.1 µM | MYC, MYC (gene 4609) 10.2 µM | [14] 10.6 µM | [15] 6.47 µM | [17] 12.1 µM
inactive: [1] | HGF (gene 3082) | [7]

C#CCN1C(=O)COc2cc(F)c(N3C(=O)C4=C(CCCC4)C3=O)cc21
active: [3] 23.5 µM | [15] 37.8 µM
inactive: all other assays above

CNC(=O)CSP(=S)(OC)OC
not listed: [16]
inactive: all other assays above

N#Cc1c(Cl)c(Cl)c(Cl)c(C#N)c1Cl
active: [5] 3.27 µM | [9] 12.7 µM | [11] 18 µM | [12] 90.9 µM | [13] 15.6 µM | MYC, MYC (gene 4609) 50 µM | [14] 21 µM
not listed: [16]
inactive: all other assays above

From PubChem BioAssay (EPA / NIEHS)
